This note sets out measurements from PubChem BioAssay (EPA / NIEHS).

The AC50 is the midpoint of the concentration-response curve, whichever way the signal moves.

Test [1] is described as follows: CCTE_Shafer_MEA_acute_spike_number: CCTE's Neural Acute Assay for Total Number of Spikes, Shafer Lab (AID 2284008).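 For AC50: curve fitted for decrease in spike count so AC50 reflects inhibitors.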 In short, it runs like this: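 Rat primary cortical neurons on 48-well MEA plates, DIV 13 or 15, at 37 C. 40 min baseline then 40 min with compound (0.03-40 uM); spikes detected at 8x rms noise, expressed as percent change from baseline.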
Test [2] in a line: CCTE_Shafer_MEA_acute_firing_rate_mean: CCTE's Neural Acute Assay for Mean Firing Rate, Shafer Lab (AID 2284009).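 Note: analyzed for loss of signal so actives lower firing rate relative to DMSO.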 In short, it runs like this:
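Rat cortical neuron cultures matured to DIV 13 or 15, equilibrated 20 min at 37 C, then recorded 40 min for baseline. Compound (0.03-40 uM) added and a further 40 min recorded; percent change in mean firing rate calculated per well.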

Test [3] in a line: CCTE_Harrill_HTTr_Viability_MCF7: CCTE's 6-hour Cell Viability Assessment for the High-Throughput Transcriptomics (HTTr) Platform, in MCF-7 cells cultured in DMEM + 10% fetal bovine serum, Harrill Lab (AID 2284010). In short, it runs like this:
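Eight-point concentration series, six-hour exposure. Propidium iodide exclusion imaged to assess membrane integrity as a cytotoxicity readout; bidirectional fitting was done with DMSO as negative control and activity baseline.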

The nature of test [4]: CCTE_Harrill_HTTr_Apoptosis_MCF7: CCTE's 6-hour Apoptosis Assessment for the High-Throughput Transcriptomics (HTTr) Platform, in MCF-7 cells cultured in DMEM + 10% fetal bovine serum, Harrill Lab (AID 2284011). The essentials: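 MCF-7 cells in DMEM + 10% FBS exposed 6 h to chemicals over an eight-point dilution series. Caspase-3/7 activation imaged by high-content CellEvent Green staining; fitted bidirectionally versus DMSO.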

A short description of test [5]: CCTE_Shafer_MEA_acute_burst_number: CCTE's Neural Acute Assay for Single-Electrode Bursts, Shafer Lab (AID 2284013). In short, it runs like this: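 Percent change in single-electrode burst number per well, from 40-min recordings taken before and after adding compound (0.03-40 uM) to primary rat cortical neurons on MEA plates at DIV 13 or 15, 37 C.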
A short description of test [6]: CCTE_Shafer_MEA_acute_per_burst_spike_number_mean: CCTE's Neural Acute Assay for Average Number of Spikes Per Burst, Shafer Lab (AID 2284015).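 Note: hits are decreases in mean spikes per burst versus baseline.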 In short, it runs like this:
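Percent change in mean spikes per single-electrode burst is compared between a 40 min baseline and a 40 min recording with compound (0.03-40 uM). Cultures were rat cortical neurons on MEA plates at DIV 13 or 15, recorded at 37 C, with DMSO as the negative control.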

Test [7] is described as follows: CCTE_Shafer_MEA_acute_interburst_interval_mean: CCTE's Neural Acute Assay for Mean Interburst Interval, Shafer Lab (AID 2284016).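 Note: percent change of mean interburst interval versus each well's own pre-dose baseline; curves fitted for decrease in interburst interval relative to DMSO.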 In short, it runs like this: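 Percent change in mean single-electrode interburst interval was calculated per well from 40 min recordings before and after compound (0.03-40 uM). Recordings were made at 37 C on rat cortical cultures at DIV 13 or 15, with spikes detected at 8x rms threshold.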

Test [8] can be described thus: CCTE_Shafer_MEA_acute_burst_percentage_mean: CCTE's Neural Acute Assay for Percentage of Spikes in a Burst, Shafer Lab (AID 2284017).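 For AC50: curve fitted for loss of signal so potency reflects decreased burst percentage.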 In short, it runs like this: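 Well-level mean burst percentage from a 40-min recording after compound (0.03-40 uM) expressed as percent change from a 40-min baseline at 37C. Cultures: primary rat cortical neurons on MEA, dosed on DIV 13 or 15; fitted downward relative to DMSO.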

The nature of test [9]: CCTE_Shafer_MEA_acute_burst_percentage_std: CCTE's Neural Acute Assay for Standard Deviation of Burst Percentage, Shafer Lab (AID 2284018).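 Note: fitted in the negative direction so actives lower burst percentage SD.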 The essentials: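 Rat primary cortical neurons on 48-well MEAs, DIV 13 or 15, 37 C. 40-min baseline then 40-min recording with compound (0.03-40 uM); well-level SD of per-electrode burst spike percentage, expressed as percent change from baseline.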

Test [10] in a line: CCTE_Shafer_MEA_acute_per_network_burst_spike_number_mean: CCTE's Neural Acute Assay for Average Number of Spikes in a Network Burst, Shafer Lab (AID 2284019).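 For AC50: curve fitted for loss of signal so actives reduce spikes per network burst.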 In short, it runs like this:
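Rat cortical cultures, DIV 13/15; spike threshold 8x rms noise, 300-5000 Hz band-pass, 12.5 kHz sampling; wells need >/= 10 active electrodes. Compound 0.03-40 uM, 40 min, 37 C; % change vs own baseline, DMSO negative control.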

Test [11] in a line: CCTE_Shafer_MEA_acute_per_network_burst_spike_number_std: CCTE's Neural Acute Assay for Standard Deviation of Number of Spikes in a Network Burst, Shafer Lab (AID 2284020).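 Note: fitted for decrease in spike-number SD versus DMSO so actives lower it.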 In short, it runs like this:
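Rat cortical cultures, DIV 13/15, 37 C; 20-min stabilisation, 40-min baseline, compound 0.03-40 uM, 40-min re-record. Spikes detected at 8x rms noise (300-5000 Hz band-pass). Readout: % change from baseline in per-burst spike-number SD.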

The nature of test [12]: CCTE_Harrill_HTTr_CellCount_MCF7: CCTE's Cell Proliferation Assessment for the High-Throughput Transcriptomics (HTTr) Platform, Harrill Lab (AID 2284012; active = hit-call score of the fitted dose curve at least 0.9, where 1 is the maximum;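 note: intended direction is loss of nuclei count meaning fewer cells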). In short, it runs like this: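 For this full-screen endpoint, MCF-7 cultures received eight compound dilutions for six hours. Well nuclei counts from Hoechst imaging were analyzed relative to DMSO.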

Values joined by “and” are separate entries in the source; they are usually repeats but may differ in a detail not shown here. Equal entries are not always repeated. Records with an inconclusive call do not appear. The source holds several records for some structures; these can differ, active in one and inactive in another. Active and inactive are the calls of the source. Rule for the calls, unless noted: active = hit-call score of the fitted dose curve at least 0.9, where 1 is the maximum; inactive = score below 0.9.

Turning to `CC(C)N(C(=O)COc1nnc(C(F)(F)F)s1)c1ccc(F)cc1`, the AC50 was 5.77 µM (active) and 2.11 µM (active) in test [1]; 5.77 µM (active) in test [2]; 1.36 µM (active) in test [6]; 31.9 µM (active) in test [7]; 30.6 µM (active) and 15 µM (active) in test [8]; 3.55 µM (active) in test [9]. Moreover, the AC50 in test [11] was 1.32 µM (active). The outcome in test [2], in test [3], in [4], in test [5], in test [6] and in test [7] was inactive. Further, the compound was classed as inactive in test [9], in [10] and in [11].
With `COP(=S)(OC)Oc1ccc(SC)c(C)c1`, the AC50 in [1] was 7.7 µM (active); in [2], 7.7 µM (active); in [5] it was 6.28 µM (active); in [8] it was 29.1 µM (active); in test [9] it was 33.2 µM (active). Also, the result in test [3], in test [4], in test [6], in [7], in test [10] and in [11] was inactive.
With `O=C(Nc1ccccc1)Nc1cnns1`, the outcome in test [3], in test [4] and in test [12] was inactive.
With `COP(=O)(OC)OC=C(Cl)Cl`, the result in test [3] and in test [4] was inactive.
On to `O=C1c2ccccc2C(=O)N1SC(Cl)(Cl)Cl`, for which the result in test [1], in [2], in [3], in test [4], in test [12] and in test [5] was inactive. Besides, the outcome in test [6], in test [7], in test [8], in test [9], in [10] and in test [11] was inactive.
As for `OCCOc1ccccc1`, the result in test [3] and in [4] was inactive.
With `CNC(=O)Oc1cccc(N=CN(C)C)c1`, the outcome in test [3], in test [4] and in [12] was inactive.
Consider `O=C(O)C(F)(F)C(F)(F)C(F)(F)C(F)(F)C(F)(F)C(F)(F)C(F)(F)F`, for which the outcome in test [3], in test [4] and in test [12] was inactive.
As for `ClC1C(Cl)C(Cl)C(Cl)C(Cl)C1Cl` (stereo not drawn), the AC50 in [1] was 20 µM (active); in [2], 20 µM (active); in test [6] it was 1.62 µM (active); in [8] it was 1.53 µM (active); in test [10] it was 1.23 µM (active). Also, the result in test [3], in test [4], in test [12], in test [5], in test [7] and in test [9] was inactive. Moreover, the result in test [11] was inactive.
Regarding `N#CN`, the compound was called inactive in test [1], in test [2], in test [3], in test [4], in test [5] and in test [6]. For the same compound, the compound was classed as inactive in test [7], in [8], in test [9], in test [10] and in test [11].
With `CNC(=O)/C=C(\C)OP(=O)(OC)OC`, the outcome in [1], in [2], in [3], in test [4], in test [5] and in [6] was inactive. Further, the compound was called inactive in test [7], in [8], in test [9], in [10] and in test [11].
Regarding `CC1(C)C(C=C(Cl)Cl)C1C(=O)OC(C#N)c1ccc(F)c(Oc2ccccc2)c1` (stereo not drawn), the AC50 in [1] is 407 nM (active) and 4.51 µM (active); in test [2] it was 450 nM (active) and 4.51 µM (active); in test [5] it was 0.173 µM (active); in [6], 0.574 µM (active); in test [8], 210 nM (active) and 1.95 µM (active); in test [9] it was 5.28 µM (active). Besides, the AC50 is 54.4 nM (active) and 609 nM (active) in [10]; 81.2 nM (active) and 622 nM (active) in test [11]. In addition, the outcome in test [3], in test [4], in test [12], in test [5], in [6] and in test [7] was inactive. Further, the compound was classed as inactive in test [9].
On to `CNC(=O)Oc1ccccc1OC(C)C`, for which the outcome in [3] and in test [4] was inactive.
On to `CCc1ccc(C(=O)NN(C(=O)c2cc(C)cc(C)c2)C(C)(C)C)cc1`, for which the outcome in test [3] and in [4] was inactive.
Consider `COc1nn(CSP(=S)(OC)OC)c(=O)s1`, for which the outcome in test [3], in test [4] and in [12] was inactive.
